These results are taken from PubChem BioAssay (EPA / NIEHS).

The source made the active and inactive calls. How the source made its calls: active means hit-call score of the fitted dose curve at least 0.9, where 1 is the maximum; inactive means score below 0.9.

Read-out in assay [1]: Low-density lipoprotein receptor (LDLR), LDLR (gene 3949)
Nature of the assay: BSK_CASM3C_LDLR: BioMAP Diversity Plus: CASM3C Assay for Low-density lipoprotein receptor (LDLR) Biomarker Activity (AID 2283045).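 Further: LDLR protein level on the cell surface quantified by ELISA.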 The settings on record: primary human coronary artery smooth muscle cells; actives raise or lower the signal.

Read-out in assay [2]: Monocyte Chemoattractant Protein-1 (MCP1), CCL2 (gene 6347)
Nature of the assay: BSK_CASM3C_MCP1: BioMAP Diversity Plus: CASM3C Assay for Monocyte Chemoattractant Protein-1 (MCP1) Biomarker Activity (AID 2283046).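 Further: MCP-1 level quantified by ELISA 24 h after dosing.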 The note with it: primary human coronary artery smooth muscle cells; actives raise or lower the signal.

Assay [3] can be described thus: BSK_CASM3C_Proliferation: Cell Proliferation Assessment in the BioMAP Diversity Plus: CASM3C Assay (AID 2283047).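 Further: sulforhodamine B total protein stain as relative cell number at 560 nm; sub-confluent cells exposed 48 h before staining; fitted both ways against DMSO so gain or loss of cell number.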 The settings on record: primary human coronary artery smooth muscle cells.
Read-out in assay [4]: Monokine induced gamma interferon (MIG), CXCL9 (gene 4283)
Nature of the assay: BSK_CASM3C_MIG: BioMAP Diversity Plus: CASM3C Assay for Monokine induced gamma interferon (MIG) Biomarker Activity (AID 2283048).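 Further: MIG protein level measured by ELISA.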 The settings on record: primary human coronary artery smooth muscle cells; actives raise or lower the signal.

Read-out in assay [5]: serum amyloid A (SAA), SAA1 (gene 6288)
The assay can be described thus: BSK_CASM3C_SAA: BioMAP Diversity Plus: CASM3C Assay for serum amyloid A (SAA) Biomarker Activity (AID 2283049).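 Further: SAA protein level quantified by ELISA.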 The note with it: primary human coronary artery smooth muscle cells; actives raise or lower the signal.

Assay [6] is described as follows: BSK_CASM3C_SRB: Viability Assessment in the BioMAP Diversity Plus: CASM3C Assay (AID 2283050).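 Further: total protein by SRB staining as cytotoxicity measure in parallel cultures.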 The settings on record: primary human coronary artery smooth muscle cells.
Read-out in assay [7]: Thrombomodulin, THBD (gene 7056)
The assay can be described thus: BSK_CASM3C_Thrombomodulin: BioMAP Diversity Plus: CASM3C Assay for Thrombomodulin Biomarker Activity (AID 2283051).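 Further: thrombomodulin protein level measured by ELISA 24 h after dosing.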 The settings on record: primary human coronary artery smooth muscle cells; actives raise or lower the signal.

Read-out in assay [8]: Tissue Factor, F3 (gene 2152)
The assay can be described thus: BSK_CASM3C_TissueFactor: BioMAP Diversity Plus: CASM3C Assay for Tissue Factor Biomarker Activity (AID 2283052).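 Further: cell surface tissue factor protein level read by ELISA.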 The note with it: primary human coronary artery smooth muscle cells; actives raise or lower the signal.

Read-out in assay [9]: Interferon-gamma inducible Protein 10 (IP10), CXCL10 (gene 3627)
The assay can be described thus: BSK_hDFCGF_IP10: BioMAP Diversity Plus: hDFCGF Assay for Interferon-gamma inducible Protein 10 (IP10) Biomarker Activity (AID 2283053). The settings on record: primary human foreskin fibroblasts; actives raise or lower the signal. The essentials: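 Human foreskin fibroblast primary cells (hDFCGF system) were dosed with chemical and assayed at 24 h; IP-10 measured by ELISA. Activity fitted bidirectionally relative to DMSO negative control as baseline.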

Read-out in assay [10]: Urokinase-type plasminogen activator receptor (uPAR), PLAUR (gene 5329)
The assay can be described thus: BSK_CASM3C_uPAR: BioMAP Diversity Plus: CASM3C Assay for Urokinase-type plasminogen activator receptor (uPAR) Biomarker Activity (AID 2283054).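 Further: cell-surface uPAR protein level quantified by ELISA.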 The settings on record: primary human coronary artery smooth muscle cells; actives raise or lower the signal.

Read-out in assay [11]: Vascular cell adhesion molecule 1 (VCAM1), VCAM1 (gene 7412)
The assay can be described thus: BSK_CASM3C_VCAM1: BioMAP Diversity Plus: CASM3C Assay for Vascular cell adhesion molecule 1 (VCAM1) Biomarker Activity (AID 2283055).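 Further: VCAM-1 protein level quantified by ELISA on the cells.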 The note with it: primary human coronary artery smooth muscle cells; actives raise or lower the signal.

Read-out in assay [12]: Collagen III, COL3A1 (gene 1281)
Nature of the assay: BSK_hDFCGF_CollagenIII: BioMAP Diversity Plus: hDFCGF Assay for Collagen III Biomarker Activity (AID 2283056). The note with it: primary human foreskin fibroblasts; actives raise or lower the signal. The method in brief: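 Response relative to DMSO, fitted in both directions, reflects ELISA-measured collagen III in human primary skin fibroblasts 24 h after compound addition.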

Read-out in assay [13]: Epidermal growth factor receptor (EGFR), EGFR (gene 1956)
The assay can be described thus: BSK_hDFCGF_EGFR: BioMAP Diversity Plus: hDFCGF Assay for Epidermal growth factor receptor (EGFR) Biomarker Activity (AID 2283057). The settings on record: primary human foreskin fibroblasts; actives raise or lower the signal. The method in brief: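 Primary human foreskin fibroblasts were exposed to compound for 24 h, after which cell-surface EGFR was quantified by ELISA. Activity was fitted bidirectionally against the DMSO negative control as baseline.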

Read-out in assay [14]: Interleukin-8 (IL8), CXCL8 (gene 3576)
Nature of the assay: BSK_hDFCGF_IL8: BioMAP Diversity Plus: hDFCGF Assay for Interleukin-8 (IL8) Biomarker Activity (AID 2283058). The note with it: primary human foreskin fibroblasts; actives raise or lower the signal. The method in brief:
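Fibroblast monolayers (human foreskin, hDFCGF) received test chemical for 24 h before ELISA detection of IL-8; either increases or decreases relative to DMSO count as activity.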

The nature of assay [15]: BSK_hDFCGF_Proliferation: Cell Proliferation Assessment in the BioMAP Diversity Plus: hDFCGF Assay (AID 2283059).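 Further: curves fitted for both rise and fall of signal versus DMSO baseline.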 The settings on record: primary human foreskin fibroblasts. The method in brief:
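Total protein read at 560 nm after 0.1% SRB staining of TCA-fixed human skin fibroblasts, […]. Activity is fitted in both directions relative to DMSO as baseline.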

Read-out in assay [16]: Macrophage colony-stimulating factor (MCSF), CSF1 (gene 1435)
The assay can be described thus: BSK_hDFCGF_MCSF: BioMAP Diversity Plus: hDFCGF Assay for Macrophage colony-stimulating factor (MCSF) Biomarker Activity (AID 2283060). The settings on record: primary human foreskin fibroblasts; actives raise or lower the signal. The method in brief:
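fibroblasts (human foreskin, primary), 24 h post-dose; M-CSF by ELISA; bidirectional fit, DMSO = baseline.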

A short description of assay [17]: BSK_hDFCGF_SRB: Viability Assessment in the BioMAP Diversity Plus: hDFCGF Assay (AID 2283061).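 Further: cells exposed to compound for 24 h before the read.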 The note with it: primary human foreskin fibroblasts. The method in brief:
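SRB-based viability read on primary human skin fibroblasts at 24 h: TCA fixation, 0.1% dye, 560 nm. Gain or loss of signal is fitted against the DMSO negative control.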

Read-out in assay [18]: TIMP metallopeptidase inhibitor 1 (TIMP1), TIMP1 (gene 7076)
Nature of the assay: BSK_hDFCGF_TIMP1: BioMAP Diversity Plus: hDFCGF Assay for TIMP metallopeptidase inhibitor 1 (TIMP1) Biomarker Activity (AID 2283062). The note with it: primary human foreskin fibroblasts; actives raise or lower the signal. The method in brief: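 Bidirectional curve fitting against DMSO baseline yielded this endpoint, based on ELISA detection of TIMP-1 in primary human foreskin fibroblasts exposed to compound for 24 h.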

Read-out in assay [19]: Monokine induced gamma interferon (MIG), CXCL9 (gene 4283)
The assay can be described thus: BSK_hDFCGF_MIG: BioMAP Diversity Plus: hDFCGF Assay for Monokine induced gamma interferon (MIG) Biomarker Activity (AID 2283063). The settings on record: primary human foreskin fibroblasts; actives raise or lower the signal. The essentials:
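Endpoint derived by bidirectional fitting relative to DMSO; MIG quantified via ELISA in primary human foreskin fibroblasts harvested 24 h after dosing.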

Read-out in assay [20]: Matrix Metallopeptidase 1 (MMP1), MMP1 (gene 4312)
Nature of the assay: BSK_hDFCGF_MMP1: BioMAP Diversity Plus: hDFCGF Assay for Matrix Metallopeptidase 1 (MMP1) Biomarker Activity (AID 2283064). The settings on record: primary human foreskin fibroblasts; actives raise or lower the signal. The essentials: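 hDFCGF primary fibroblasts (human foreskin); chemical added; 24 h; MMP1 by ELISA; bidirectional fit vs DMSO.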

Broadly, the AC50 is the midpoint of the concentration-response curve, whichever way the signal moves. In the case of `CCCCCCCCCCCCCCOS(=O)(=O)O`, the outcome in assay [1], in assay [2], in assay [3], in [4], in assay [5] and in [6] was inactive. Moreover, the result in assay [7], in [8], in [10] and in assay [11] was inactive. Moreover, the half-maximal activity concentration (AC50) was 8.52 µM (active) in assay [9]; 7.78 µM (active) in assay [12]; 12.2 µM (active) in assay [13]; 12.4 µM (active) in assay [14]; 5.36 µM (active) in [15]; 9.53 µM (active) in assay [16]. In addition, the AC50 in assay [17] was 10.1 µM (active); in [18], 9.76 µM (active); in [19], 7.52 µM (active); in assay [20] it was 5.54 µM (active).

Turning to `Nc1nc(Cl)nc2c1ncn2[C@H]1C[C@H](O)[C@@H](CO)O1`, the result in assay [1], in [2], in [4], in assay [5], in assay [6] and in assay [7] was inactive. The outcome in assay [8], in assay [9], in [10], in assay [11], in assay [12] and in assay [13] was inactive. The result in assay [14], in assay [17], in assay [18], in assay [19] and in [20] was inactive. In addition, the concentration at half-maximal activity (AC50) was 0.54 µM (active) in [3], 0.147 µM (active) in assay [15] and 1.01 µM (active) in assay [16].

As for `O=C(Oc1ccccc1)c1cccc(C(=O)Oc2ccccc2)c1`, the result in assay [1], in [2], in assay [3], in assay [4], in [5] and in [6] was inactive. The result in [7], in [8], in assay [9], in [10], in assay [11] and in assay [12] was inactive. In addition, the result in assay [13], in assay [14], in [15], in assay [16], in [17] and in assay [18] was inactive. The result in assay [19] and in assay [20] was inactive.

Consider `Oc1ccccc1O`, for which the outcome in [1], in assay [2], in [4], in assay [5], in assay [6] and in assay [8] was inactive. In addition, the outcome in assay [10], in assay [13], in assay [14], in assay [17], in assay [18] and in assay [20] was inactive. Besides, the half-maximal activity concentration (AC50) is 7.66 µM (active) in [3]; 11 µM (active) in assay [7]; 14.1 µM (active) in [9]; 5.64 µM (active) in assay [11]; 10.2 µM (active) in assay [12]; 12 µM (active) in assay [15]. Moreover, the values for the concentration at half-maximal activity (AC50) in assay [16] and in assay [19] were 13.3 µM (active) and 11.2 µM (active), respectively.

Regarding `O=C(O)CN(CC(=O)O)CC(=O)O`, the result in [1], in assay [2], in assay [3], in [4], in assay [5] and in [6] was inactive. For the same molecule, the outcome in assay [7], in assay [8], in assay [9], in [10], in [11] and in assay [12] was inactive. The outcome in assay [13], in [14], in assay [15], in [16], in assay [17] and in [18] was inactive. The result in [19] and in assay [20] was inactive.

Consider `Cc1ccc(-c2cc(C(F)(F)F)nn2-c2ccc(S(N)(=O)=O)cc2)cc1`, for which the AC50 was 22.5 µM (active) in [1]; 31.5 µM (active) in assay [2]; 30.8 µM (active) in [3]; 31 µM (active) in assay [4]; 31.2 µM (active) in assay [5]; 33.9 µM (active) in [6]. Also, the AC50 is 4.85 µM (active) in assay [7], 36.7 µM (active) in [8], 30.4 µM (active) in assay [10] and 29.9 µM (active) in [11]. Also, the result in assay [9], in [12], in assay [13], in [14], in [15] and in assay [16] was inactive. The outcome in [17], in assay [18], in assay [19] and in assay [20] was inactive.

Consider `COc1ccc(C(=O)Nc2nc3ccccc3c(NCc3ccccc3)c2C#N)cc1`, for which the AC50 is 9.66 µM (active) in assay [1], 2.8 µM (active) in [12] and 5.53 µM (active) in assay [15]. The outcome in assay [2], in assay [3], in assay [4], in assay [5], in [6] and in assay [7] was inactive. Besides, the result in assay [8], in assay [9], in assay [10], in [11], in assay [13] and in assay [14] was inactive. The outcome in assay [16], in [17], in assay [18], in [19] and in assay [20] was inactive.
